Results filed as inconclusive are left out. Active and inactive are the calls of the source. The call rests on the fitted dose curve; in most records, active means well fitted inhibition curve with a large enough effect; inconclusive means small, poorly fitted or top-dose-only effect; inactive means flat fitted curve, though single readings scatter.

Common to all, as to test: qHTS profiling for inhibitors of Plasmodium falciparum proliferation (AID 504749); further: nearly all actives have a fitted effect of over 60% in size
Holding throughout (conditions): P. falciparum in erythrocytes, SYBR Green DNA, 72 h; series mostly up to 28.7 µM

One assay has as its system CP335. The gist of the method:
(§1)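 Three-day growth assay of blood-stage parasites in erythrocytes (0.3% parasitemia, 2.5% hematocrit) at 37 C, 5% CO2, quantified by SYBR Green DNA staining after overnight detergent lysis.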

A further assay relates to DFO2036. In short, it runs like this: as §1
In a further assay the test system is DIV14. In short, it runs like this: as §1
Another assay relates to DIV17. In short, it runs like this:
as §1

For the next assay, the system named is DIV30. In short, it runs like this:
as §1

For a further assay, the system named is Dd2. The gist of the method:
as §1

For the next assay, the system named is ECU. In short, it runs like this: as §1
The test system of the next assay is FAB9. In short, it runs like this: as §1
The subject of another assay is GB4. In short, it runs like this: as §1
The next assay relates to HB3. In short, it runs like this:
as §1
Potency means the concentration at half of the fitted maximal effect.

For the compound `O=C(O)/C=C/C(=O)Nc1ccc(S(=O)(=O)Nc2nccs2)cc1`, the Potency result with CP335, in the assay with DFO2036, in the assay with DIV14, in the assay with DIV17, with DIV30 and in the assay with Dd2 was “inactive” in each case. Besides, the Potency result with ECU, with FAB9, in the assay on GB4 and in the assay with HB3 was “inactive” throughout.
Turning to `O=P(O)(O)OP(=O)(O)OP(=O)(O)O`, the Potency entry with CP335, in the assay on DFO2036, in the assay on DIV14, in the assay with DIV17, in the assay with DIV30 and in the assay with Dd2 was “inactive” throughout. The Potency entry in the assay with ECU, in the assay with FAB9, in the assay on GB4 and with HB3 was “inactive” throughout.
For the compound `CCCCCCCCCCCC(=O)OCC(O)CO` (stereo not given), the Potency entry in the assay on CP335, with DFO2036, in the assay with DIV14, in the assay on DIV17, with DIV30 and with Dd2 was “inactive” in each case. Also, the Potency entry in the assay with ECU, in the assay on FAB9, in the assay with GB4 and with HB3 was “inactive” each time.
For `Oc1cc(O)cc(O)c1`, the Potency entry in the assay with CP335, in the assay with DFO2036, with DIV14, in the assay with DIV17, in the assay with DIV30 and in the assay with Dd2 was “inactive” each time. In addition, the Potency entry with ECU, in the assay with FAB9, in the assay on GB4 and with HB3 was “inactive” throughout.
As for `NC(=O)Oc1ccc(Cc2ccccc2)cc1`, the Potency result in the assay with CP335, in the assay on DFO2036, in the assay on DIV14, in the assay with DIV17, in the assay on DIV30 and in the assay with Dd2 was “inactive” in each case. The Potency result with ECU, with FAB9, in the assay with GB4 and in the assay on HB3 was “inactive” each time.
`C[C@@](Cc1ccc(O)c(O)c1)(NN)C(=O)O`: the Potency entry in the assay on CP335, with DFO2036, in the assay with DIV14, in the assay on DIV17, with DIV30 and in the assay on Dd2 was “inactive” in each case. For the same compound, the Potency result in the assay with ECU, in the assay on FAB9, in the assay with GB4 and in the assay with HB3 was “inactive” throughout.
Regarding `CC(=O)Nc1ccc(OC(C)=O)cc1`, the Potency entry in the assay on CP335, in the assay with DFO2036, with DIV14, in the assay with DIV17, in the assay on DIV30 and in the assay with Dd2 was “inactive” each time. In addition, the Potency entry in the assay with ECU, with FAB9, in the assay on GB4 and in the assay with HB3 was “inactive” in each case.
With `Cc1ccc(S(=O)(=O)NCl)cc1`, the Potency entry with CP335, in the assay on DFO2036, with DIV14, with DIV17, in the assay on DIV30 and with Dd2 was “inactive” each time. In addition, the Potency result in the assay on ECU, in the assay with FAB9, in the assay with GB4 and with HB3 was “inactive” each time.
`S=C=Nc1ccc(N=C=S)cc1`: the Potency entry in the assay with CP335, in the assay on DFO2036, with DIV14, in the assay on DIV17, with DIV30 and with Dd2 was “inactive” each time. Further, the Potency result in the assay on ECU, in the assay with FAB9, with GB4 and in the assay with HB3 was “inactive” throughout.
For `Cc1cccc(C)c1NC(=O)NC1=CCCN1C`, the Potency result in the assay on CP335, in the assay with DFO2036, in the assay on DIV14, with DIV17, with DIV30 and in the assay with Dd2 was “inactive” throughout. Further, the Potency entry in the assay on ECU, in the assay with FAB9, with GB4 and in the assay with HB3 was “inactive” each time.
Take `CC(C)(C)CC(C)(C)c1cc(Cc2cc(C(C)(C)CC(C)(C)C)cc(-n3nc4ccccc4n3)c2O)c(O)c(-n2nc3ccccc3n2)c1`: the Potency result with CP335, with DFO2036, with DIV14, with DIV17, in the assay on DIV30 and with Dd2 was “inactive” throughout. Moreover, the Potency entry in the assay on ECU, with FAB9, in the assay on GB4 and with HB3 was “inactive” in each case.
Take `OCC1(CO)COC(C(Cl)(Cl)Cl)OC1`: the Potency entry in the assay with CP335, in the assay with DFO2036, in the assay with DIV14, in the assay on DIV17, in the assay with DIV30 and in the assay with Dd2 was “inactive” each time. Moreover, the Potency result in the assay on ECU, in the assay on FAB9, in the assay with GB4 and in the assay with HB3 was “inactive” throughout.
Turning to `CCN(CC)CCOC(=O)c1cccnc1`, the Potency entry with CP335, with DFO2036, in the assay on DIV14, in the assay on DIV17, with DIV30 and in the assay on Dd2 was “inactive” each time. Moreover, the Potency entry in the assay with ECU, in the assay with FAB9, in the assay with GB4 and in the assay with HB3 was “inactive” in each case.
Turning to `C=CCCCCCCCCC(=O)OC`, the Potency result with CP335, in the assay with DFO2036, in the assay with DIV14, in the assay with DIV17, in the assay on DIV30 and with Dd2 was “inactive” each time. Besides, the Potency entry with ECU, in the assay on FAB9, in the assay with GB4 and in the assay with HB3 was “inactive” in each case.
On to `CN=C1C=CC(=C(c2ccc(N(C)C)cc2)c2ccc(N(C)C)cc2)C=C1`, for which the Potency is 0.301 µM (active) in the assay with CP335; 0.398 µM (active) with DFO2036; 1.51 µM (active) with DIV14; 1.51 µM (active) in the assay on DIV17; 1.69 µM (active) in the assay with DIV30; 0.282 µM (active) with Dd2. Moreover, the Potency in the assay on ECU is 0.891 µM (active); in the assay with FAB9, 1.12 µM (active); with GB4 it was 0.675 µM (active); with HB3, 1 µM (active).
For `c1ccc(-n2cnnn2)cc1`, the Potency entry in the assay with CP335, with DFO2036, in the assay on DIV14, in the assay with DIV17, in the assay on DIV30 and with Dd2 was “inactive” each time. Further, the Potency result in the assay with ECU, in the assay with FAB9, with GB4 and with HB3 was “inactive” throughout.
On to `[O]=[Bi][O][Bi]=[O]`, for which the Potency entry in the assay on CP335, in the assay on DFO2036, in the assay with DIV14, with DIV17, with DIV30 and with Dd2 was “inactive” in each case. Moreover, the Potency entry in the assay with ECU, in the assay on FAB9, in the assay with GB4 and in the assay on HB3 was “inactive” in each case.
For the compound `CC(C)[C@H](N)C(=O)OCC(CO)OCn1cnc2c(=O)[nH]c(N)nc21` (stereo not given in full), the Potency entry with CP335, with DFO2036, in the assay on DIV14, in the assay with DIV17, in the assay with DIV30 and in the assay on Dd2 was “inactive” each time. The Potency result with ECU, with FAB9, in the assay with GB4 and with HB3 was “inactive” throughout.
In the case of `CC(C)CCCC(C)NC(C)C` (stereo not given), the Potency entry with CP335, in the assay on DFO2036, in the assay with DIV14, in the assay with DIV17, with DIV30 and in the assay on Dd2 was “inactive” in each case. The Potency entry with ECU, in the assay on FAB9, in the assay with GB4 and in the assay on HB3 was “inactive” in each case.
Consider `OCC(O)CO`, for which the Potency entry with CP335, with DFO2036, with DIV14, with DIV17, with DIV30 and in the assay with Dd2 was “inactive” in each case. Further, the Potency result in the assay with ECU, in the assay on FAB9, in the assay with GB4 and with HB3 was “inactive” throughout.
For the compound `COc1ccc(C(=O)c2ccc(C)cc2)c(O)c1`, the Potency entry in the assay with CP335, in the assay on DFO2036, with DIV14, in the assay on DIV17, in the assay with DIV30 and in the assay with Dd2 was “inactive” throughout. In addition, the Potency entry in the assay with ECU, in the assay on FAB9, with GB4 and in the assay on HB3 was “inactive” in each case.
For the compound `CN(CCO)CC(O)Cn1cnc2c1c(=O)n(C)c(=O)n2C` (stereo not given) (tested in a mixture with another compound), the Potency result in the assay on CP335, in the assay with DFO2036, with DIV14, in the assay with DIV17, in the assay on DIV30 and with Dd2 was “inactive” throughout. Besides, the Potency result with ECU, in the assay on FAB9, in the assay with GB4 and in the assay on HB3 was “inactive” throughout.
Take `CC(=O)[C@H]1CC[C@H]2[C@@H]3C=CC4=CC(=O)CC[C@@]4(C)[C@H]3CC[C@]12C`: the Potency entry in the assay on CP335, in the assay on DFO2036, in the assay with DIV14, in the assay on DIV17, in the assay with DIV30 and with Dd2 was “inactive” throughout. The Potency entry with ECU, in the assay on FAB9, with GB4 and in the assay with HB3 was “inactive” throughout.

The record behind these values is PubChem BioAssay (NCATS).
